Test results published in PubChem BioAssay AID2782 (National Center for Advancing Translational Sciences (NCATS), 2010).
Results filed as inconclusive are left out. A call without a number means that no potency is given here. Active and inactive are the calls of the source. Calls follow the shape of the dose curve; as a rule, active = well fitted inhibition curve with a large enough effect in the polarisation, with a control signal flat (not every such curve was filed as active); inconclusive = small, poorly fitted or top-dose-only effect, or effect the other way, or a change in a side signal; inactive = no such curve, though single readings can be large or run the other way; the % refers to the polarisation.

Assay: Confirmation of Inhibitors Targeting the Menin-MLL Interaction in MLL Related Leukemias: Competition With Texas Red Labeled MLL-derived Mutant Peptide
Details: fluorescence polarization, Texas Red MLL peptide displacement; series mostly up to 94.6 µM
Outline: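 Hits from the primary screen were retested: compounds were incubated 1 hr at ambient with 200 nM menin, 50 nM Texas Red mutant peptide and 25 nM fluorescein wild-type peptide (Tris pH 7.5, BSA-supplemented buffer), then fluorescence polarization was read.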
Potency is read from the fitted curve at half-maximal effect.

Structure (SMILES)	Potency
COc1ccccc1N(CC1CO1)S(=O)(=O)c1ccccc1 (configuration not stated)	inactive
O=C(CCN1CCN(c2ccc([N+](=O)[O-])cc2)CC1)c1ccc(Cl)cc1	inactive
Cn1c(=O)[nH]c(=O)c2c1nc(Br)n2CCSc1nc2ccccc2o1	inactive
NC(=O)[C@@H]1CCCNc2c(I)cc([N+](=O)[O-])cc2C(=O)N[C@@H](CCCN=C(N)N)C(=O)N[C@@H](CCCN=C(N)N)C(=O)N1	141 µM (active)
CN(C)c1ccc(C2CC(=O)C=C(Nc3ccccc3N)C2)cc1 (configuration not stated)	63.2 µM (active)
O=C(CC(Sc1ccc(Br)cc1)C(=O)O)c1ccc(F)cc1 (configuration not stated)	inactive
CCCNC(=O)c1ccc2c(=O)c(O)c(C)[nH]c2c1	inactive
CC(=O)Nc1ccc(-c2cc3ccccc3o2)cc1	inactive
C[C@H](NC(=O)c1cc2c(cn1)[nH]c1ccccc12)C(=O)O	56.4 µM (active)
CCCC(=O)NC(c1ccccc1Cl)c1ccc2cccnc2c1O (configuration not stated)	inactive
O=C1CCNc2c(Cl)cc(Cl)cc21	inactive
COc1cccc(NC(=O)N2CCCc3ccccc32)c1	inactive
O=c1cc(O)c2ccccc2n1Cc1ccccc1F	inactive
O=S(=O)(NCCc1c[nH]c2ccccc12)c1ccccc1	inactive
CCC[n+]1c2ccccc2cc2ccccc21	31.7 µM (active)
CCc1cc2c(N3CCN(c4nnc(CC)s4)CC3)ncnc2s1	11.2 µM (active)

Structure (SMILES)	Potency
COc1cc(NC(=O)c2cccnc2)c(OC)cc1NC(=O)c1ccc(Br)cc1	inactive
CCOc1ccc(-c2nn(-c3ccccc3)cc2/C=C2\SC(N)=NC2=O)cc1C	inactive
Cc1ccc(S(=O)(=O)c2cc(OC(=O)c3ccco3)ccc2OC(=O)c2ccco2)cc1	inactive
O=C(/C=C/c1ccccc1)Nc1nnc(SCC(=O)c2ccc3ccccc3c2)s1	17.8 µM (active)
Cc1ccc(NC(=O)C(C)N2C(=O)c3ccccc3C2=O)c(C)c1 (configuration not stated)	inactive
O=C1NC(=S)N/C1=C/c1ccc2ccccc2c1	inactive
NC(=O)c1cc2ccccc2o/c1=N/NC(=O)c1cccc(F)c1	inactive
CCOC(=O)N1CCN(C(=O)c2oc3ccc(S(=O)(=O)N(CC)CC)cc3c2C)CC1	inactive
CC(C)Cc1cc(C(=O)NCCCN2CCOCC2)no1	inactive
COc1ccc(-c2csc(NC(=S)NC(=O)/C=C/c3ccc(C(C)C)cc3)n2)cc1OC	17.8 µM (active)
C=C(C)CNC(=S)Nc1cccc2cnccc12	inactive
Nc1cccc2c1C(=O)N(C(=O)c1ccco1)C2=O	inactive
NC(=O)c1ccc(NC(=O)c2cncn2-c2ccccc2)cc1	inactive
N#Cc1ccc(Cl)cc1NC(=O)CNCc1cccs1	inactive
O=C(Nc1nccs1)C(Br)C(Br)c1ccccc1 (configuration not stated)	inactive
COc1ccccc1C(=O)Nc1ccccc1SC(=O)c1ccccc1OC	inactive
